{"source": "PubChem BioAssay AID720648", "about": "(The Scripps Research Institute Molecular Screening Center, 2013)", "note": "Screen size: about 370,000 compounds; about 3,100 (0.84%) were called active.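 Rule for the calls: active = inhibition above the mean of compounds lying between control limits plus 3 SD, set per campaign (cut at about 8.5% in these data); inactive = the rest.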 The entries come from a sample that favours actives as a whole.", "data": [{"molecular_target": "Disintegrin and metalloproteinase domain-containing protein 17 (Homo sapiens) (UniProt P78536)", "sequence (P78536 215-824 limits assumed)": "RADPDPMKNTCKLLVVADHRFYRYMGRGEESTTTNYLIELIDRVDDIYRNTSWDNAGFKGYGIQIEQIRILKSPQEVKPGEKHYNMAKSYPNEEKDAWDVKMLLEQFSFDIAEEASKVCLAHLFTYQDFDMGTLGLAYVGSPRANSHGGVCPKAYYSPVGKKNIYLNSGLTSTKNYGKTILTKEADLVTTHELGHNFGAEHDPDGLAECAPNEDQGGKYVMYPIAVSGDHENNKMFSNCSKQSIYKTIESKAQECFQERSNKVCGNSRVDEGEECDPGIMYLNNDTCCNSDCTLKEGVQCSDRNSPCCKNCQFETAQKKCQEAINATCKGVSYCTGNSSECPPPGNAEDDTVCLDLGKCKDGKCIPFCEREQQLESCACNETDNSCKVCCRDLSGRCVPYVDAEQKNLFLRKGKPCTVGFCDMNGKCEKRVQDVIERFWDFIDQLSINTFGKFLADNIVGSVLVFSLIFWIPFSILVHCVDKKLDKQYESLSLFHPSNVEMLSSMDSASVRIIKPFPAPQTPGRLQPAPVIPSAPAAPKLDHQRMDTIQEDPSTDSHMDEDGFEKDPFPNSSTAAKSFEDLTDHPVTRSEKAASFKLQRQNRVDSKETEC", "assay": "inhibition of ADAM17 peptide cleavage – biochemical, QFRET, primary screen (AID 720648);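 note: 0% = DMSO-only wells as the low control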", "details": "recombinant ADAM17, EDANS/DABCYL FRET peptide cleavage; at 6.95 µM; hits give high values", "values": [{"smiles": "COC(=O)C1CN(CC(C)C)CCS(=O)(=O)N1Cc1ccc(F)cc1", "note": "(stereo not given)", "inhibition": "-5.05% (inactive)"}, {"smiles": "Cc1ccc(C(=O)NC23CC4CC(CC(C4)C2)C3)c(Cl)c1", "inhibition": "-1.94% (inactive)"}, {"smiles": "O=C(CN1CCCc2ccccc21)NCc1ccc(F)cc1", "inhibition": "1.67% (inactive)"}, {"smiles": "Cc1cc(=O)[nH]c(SCC(=O)Nc2ccc(F)cc2F)n1", "inhibition": "6.65% (inactive)"}, {"smiles": "CC(C)Oc1cc(F)ccc1-c1cc(C(=O)Nc2cccc(Cl)c2)[nH]n1", "inhibition": "12.5% (active)"}, {"smiles": "CC(C)(C)c1ccc(C(=O)Nc2cc(Cl)c(Br)cc2C(=O)O)cc1", "inhibition": "8.45% (inactive)"}, {"smiles": "N#C/C(=C\\c1cccnc1)C(=O)Nc1ccc(SC(F)F)cc1", "inhibition": "2.16% (inactive)"}, {"smiles": "CCCC[C@H](C(=O)N(CC)c1ccccc1)[C@@H](O)c1ccc2ccccc2c1", "inhibition": "4.5% (inactive)"}, {"smiles": "CC(C)N(C(=O)[C@H]1C[C@H](CC(=O)NC(C)(C)C)C(=O)N2CCc3c([nH]c4ccc(Cl)cc34)[C@]12C)C(C)C", "inhibition": "8.65% (active)"}, {"smiles": "O=C(CCNS(=O)(=O)c1ccccc1C(F)(F)F)NCc1ccc2c(c1)OCO2", "inhibition": "-0.25% (inactive)"}, {"smiles": "CCCCCCCCNS(=O)(=O)/C=C/c1cc(C)ccc1CNC(=O)OC(C)(C)C", "inhibition": "-2.49% (inactive)"}, {"smiles": "Cc1[nH]nc(-c2ccc(OCc3cnn(-c4ccccc4)c3)cc2O)c1Oc1ccc(Cl)cc1", "inhibition": "0.84% (inactive)"}, {"smiles": "Cc1sc2nc(SCC(=O)c3ccc(O)c(O)c3)n(Cc3ccco3)c(=O)c2c1C", "inhibition": "10.2% (active)"}, {"smiles": "COc1ccc(-n2c(COc3ccc(C)cc3)nnc2SCC(=O)Nc2ccc(Oc3ccccc3)cc2)cc1", "inhibition": "-2.03% (inactive)"}, {"smiles": "CCn1c(SCC(=O)N/N=C/c2ccccc2OCC(=O)O)nnc1-c1ccc(C(C)(C)C)cc1", "inhibition": "-1.28% (inactive)"}, {"smiles": "CN(C)Cc1cn(-c2ccc(-c3noc4c3C(=O)N(CC(=O)N3CCOCC3)CC4)cc2)nn1", "inhibition": "-1.12% (inactive)"}, {"smiles": "Cc1ccc(NC(=O)c2cc(C)nn2-c2ccccc2)c(C)c1", "inhibition": "3.11% (inactive)"}, {"smiles": "COC(=O)[C@]1(C#N)CC(=O)N(CC2CCCCC2)[C@@H]1c1ccccc1", "inhibition": "4.54% (inactive)"}, {"smiles": "CN(C(=O)c1cccc(NC(=O)Cc2ccc([N+](=O)[O-])cc2)c1)C1CCC1", "inhibition": "3.46% (inactive)"}, {"smiles": "O=S1(=O)c2ccc(N3CCN(Cc4ccccc4F)CC3)cc2Oc2ccccc2CN1Cc1cn(Cc2ccc(Cl)cc2)nn1", "inhibition": "7.88% (inactive)"}, {"smiles": "Nc1[nH]c(/C=C2/CCCCC2n2[nH]c(=O)n(-c3ccccc3)c2=O)c(Cc2ccccc2)[n+]1Cc1ccccc1", "note": "(stereo not given)", "inhibition": "-3.48% (inactive)"}, {"smiles": "CC[C@@]12C(=O)N(c3ccccc3)C(=O)N1[C@H](c1ccc(Br)cc1)[C@@H]1C(=O)N(C(C)(C)C)C(=O)[C@@H]12", "inhibition": "8.73% (active)"}, {"smiles": "CCC(C)(C)c1ccc(Oc2ccc(NC(=O)COC(=O)C3=COCCO3)cc2)cc1", "inhibition": "15.7% (active)"}, {"smiles": "COC(C(=O)NCc1ccccc1C)c1ccccc1", "note": "(stereo not given)", "inhibition": "-5.21% (inactive)"}, {"smiles": "CN1C(=O)c2cc(NS(C)(=O)=O)ccc2OC[C@@H]2O[C@@H](CC(=O)NCc3ccc(-c4ccccc4)cc3)CC[C@H]21", "inhibition": "-3.9% (inactive)"}, {"smiles": "C=CCC[C@H](Cc1ccc(F)cc1)C(=O)OC[C@@H](Cc1c[nH]c2ccccc12)NC(=O)[C@H](CC=C)CC(=O)N[C@H](CO)Cc1ccccc1", "inhibition": "3.73% (inactive)"}, {"smiles": "O=C(COC(=O)C1(c2ccc(F)cc2)CCCC1)N1CCNC1=O", "inhibition": "-6.77% (inactive)"}, {"smiles": "COc1ccc(C(C(=O)NC2CCCCC2)N(C(=O)CCl)c2ccccc2Cl)cc1", "note": "(stereo not given)", "inhibition": "-0.76% (inactive)"}, {"smiles": "O=C(COc1cc(Cl)c(Cl)cc1Cl)NC(=O)NC1CCCC1", "inhibition": "-3.67% (inactive)"}, {"smiles": "COc1ccc(-n2c(SCC(=O)Nc3ccc4cn[nH]c4c3)nnc2-c2cccnc2)cc1", "inhibition": "2.47% (inactive)"}, {"smiles": "Cc1ccc(CN2CCCCC(NC(=O)C3CCCCC3)C2=O)cc1", "note": "(stereo not given)", "inhibition": "1.84% (inactive)"}, {"smiles": "O=C(CSCc1ccc(Br)cc1)Nc1ccc(S(=O)(=O)N2CCCCCC2)cc1", "inhibition": "12.9% (active)"}, {"smiles": "COc1ccc(C(CNC(=O)c2ccc(S(=O)(=O)Nc3ccccc3C)cc2)N2CCOCC2)cc1", "note": "(stereo not given)", "inhibition": "-1.54% (inactive)"}, {"smiles": "Cc1ccc(NC(=O)Nc2cc(C)nn2-c2ccccc2)cc1", "inhibition": "-1.4% (inactive)"}, {"smiles": "Cc1cc(NS(=O)(=O)c2ccc(NC(=O)CSc3nnc(SCc4ccc(F)cc4)s3)cc2)nc(C)n1", "inhibition": "2.06% (inactive)"}, {"smiles": "CC(=O)N1CCc2cc(S(=O)(=O)NCCC(=O)N3CCCC3)ccc21", "inhibition": "-3.27% (inactive)"}, {"smiles": "c1csc(-c2nnc(SCc3nc4ccccc4[nH]3)o2)c1", "inhibition": "-10.2% (inactive)"}, {"smiles": "C[C@H](NC(=O)c1nc[nH]c1C(=O)NCC(=O)OC(C)(C)C)c1ccccc1", "inhibition": "-0.12% (inactive)"}, {"smiles": "O=C(C[C@H]1C(=O)N(c2ccc(F)c(F)c2)C[C@@H]1Cc1ccccc1)Nc1ccccc1", "inhibition": "9.24% (active)"}, {"smiles": "COc1ccc(Cn2cc(COC(=O)N(C)Cc3ccccc3)nn2)cc1", "inhibition": "-3.38% (inactive)"}, {"smiles": "COc1cc(NC(=O)CCS(=O)(=O)c2ccc3c(c2)oc(=O)n3C)cc(OC)c1", "inhibition": "8.71% (active)"}, {"smiles": "N[C@@H](Cc1ccccc1)C(=O)N1CCC[C@@H]1C(=O)N1CCC2CCN(S(=O)(=O)c3ccccc3)CC21", "note": "(stereo not given in full)", "inhibition": "-3.15% (inactive)"}, {"smiles": "COC(=O)c1c(C)[nH]c(C(=O)/C=C/c2ccc(Cl)cc2)c1C", "inhibition": "9.17% (active)"}, {"smiles": "Cc1ccccc1CN1CCCCC(NC(=O)c2cccc(C#N)c2)C1=O", "note": "(stereo not given)", "inhibition": "-3.86% (inactive)"}, {"smiles": "N#Cc1ccccc1OC[C@@H](O)CN1CCC(C(O)(c2ccccc2)c2ccccc2)CC1", "inhibition": "-1.12% (inactive)"}]}]}
